Source: PubChem BioAssay
A3G deaminase: APOBEC3G (human) deaminase inhibition | Q9HC16 | recombinant A3G, ssDNA deamination FAM/TAMRA fluorescence | inhibition, % at 20 µM | hit rate 0.28% among 330,000;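 active = inhibition of at least 40% at 20 µM, with no more than 30% in the related APOBEC3A deaminase screen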;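 also: plate controls were DMSO wells with A3G for no effect and wells lacking A3G enzyme for full effect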
Target sequence (Q9HC16 whole entry, looked up): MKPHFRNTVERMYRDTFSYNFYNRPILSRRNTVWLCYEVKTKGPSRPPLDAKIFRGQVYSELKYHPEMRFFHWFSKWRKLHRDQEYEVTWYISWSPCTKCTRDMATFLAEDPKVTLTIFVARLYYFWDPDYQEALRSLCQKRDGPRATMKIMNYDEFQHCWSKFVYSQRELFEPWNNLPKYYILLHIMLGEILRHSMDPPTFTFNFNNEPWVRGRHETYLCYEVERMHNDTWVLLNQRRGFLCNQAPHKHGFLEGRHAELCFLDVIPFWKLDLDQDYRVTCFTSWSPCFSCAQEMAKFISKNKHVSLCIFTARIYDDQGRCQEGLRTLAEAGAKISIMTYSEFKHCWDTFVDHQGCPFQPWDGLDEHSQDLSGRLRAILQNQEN
Neddylation inh: blocks human cullin neddylation | P61081+Q13564 | TR-FRET cullin neddylation, biochemical | inhibition, % at 25 µM | hit rate 0.58% among 360,000; in the data active = inhibition above about 36%
A3A deaminase: blocks human APOBEC3A ssDNA deamination; recombinant A3A, FAM/TAMRA ssDNA deamination fluorescence; P31941; inhibition, % at 20 µM; hit rate 0.41% among 330,000;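 active = at least 40% inhibition at 20 µM here, with at most 30% in a related deaminase screen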;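 also: plate controls were A3A with DMSO for no effect and wells lacking A3A enzyme for full effect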
GC-A act: GC-A (human) enzyme activation; HEK293 GC-A cells, cGMP TR-FRET, EC30 ANP; 0% at EC30 ANP, 100% saturating ANP; activation, % at 10 µM; hit rate 0.14% among 370,000; AID 1671463; in the data active = activation above about 40%
NPR2 activator: GC-B (human) receptor activation; P20594; HEK293-GC-B cells, CNP EC30, cGMP TR-FRET; 0% at EC30 CNP, 100% saturating CNP; activation, % at 10 µM; hit rate 0.11% among 370,000; AID 1920062;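 active = activation at 10 µM reaching about 35% in either raw or pattern-adjusted values, limit read from the data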
PfG6PD inh: PfG6PD (Plasmodium falciparum) enzyme inhibition; inhibition, % at 20 µM; hit rate 0.78% among 350,000; PfGluPho enzyme, NADPH resazurin-diaphorase fluorescence; AID 504690;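 active = inhibition reaching at least a set limit at 20 µM in the primary screen, cut at about 59% in these data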;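 also: 0% = DMSO wells with substrate and 100% = DMSO wells lacking glucose-6-phosphate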
The depositor's hits bear a star. In the library only some 2% were active in any assay of this set; here they are far more common.

O=C(NCC1CCCO1)c1cc2ccccc2cc1O (configuration not stated) was read as A3G deaminase -1, Neddylation inh 31, A3A deaminase -2, GC-A act 4, NPR2 activator -3 and PfG6PD inh 23.
For O=C(NCCc1c[nH]c2ccccc12)OCc1cn(Cc2ccc(F)cc2F)nn1 the results were GC-A act 0 and NPR2 activator 2.
Screening Cc1c(OC(C)C(=O)NCCN2CCOCC2)ccc2c3c(c(=O)oc12)CCC3 (configuration not stated) returned A3G deaminase 0, A3A deaminase 1, GC-A act -1, NPR2 activator 0 and PfG6PD inh 17.
Screening O=C(Nc1cccc(-c2cn3ccccc3n2)c1)c1cccc(Cl)c1 returned A3G deaminase -7, Neddylation inh 41*, A3A deaminase -3, GC-A act -6, NPR2 activator 3 and PfG6PD inh -11.
For Nc1nc2c(ncn2[C@@H]2O[C@H](C(=O)N[C@H](Cc3ccccc3)C(=O)NCc3ccc4c(c3)OCO4)[C@@H](O)[C@H]2O)c(=O)[nH]1 the results were GC-A act 31 and NPR2 activator 37*.
For O=C(Nc1ccc(N2CCOCC2)c(Cl)c1)c1cc2ccccc2o1 the results were A3G deaminase -3, Neddylation inh 21, A3A deaminase -6 and PfG6PD inh 126*.
`COc1cc(NC(=O)c2cc3ccccc3cc2O)c(OC)cc1Cl` gave A3G deaminase -6, A3A deaminase -3, GC-A act 11, NPR2 activator -3 and PfG6PD inh 48.
Screening COc1ccccc1-c1cc(C(F)(F)F)nc(S(=O)(=O)CCCC(=O)N2CCCCC2C)n1 (configuration not stated) returned A3G deaminase -3, Neddylation inh 34, A3A deaminase 2, GC-A act 78*, NPR2 activator 9 and PfG6PD inh 3.
`CN(C)CC1CCC/C(=C\c2ccc(OC(=O)c3ccc(Cl)cc3)cc2)C1=O` (configuration not stated) gave Neddylation inh 0, GC-A act 40*, NPR2 activator 4 and PfG6PD inh 31.
OC1OC2COC(c3ccccc3)OC2C(O)C1O (configuration not stated) was read as GC-A act -1 and NPR2 activator 1.
For CC(C)CN(CC(C)C)c1nc(N)c(C#N)c(CC#N)c1C#N the results were A3G deaminase -2, Neddylation inh 38*, A3A deaminase 6, GC-A act 15, NPR2 activator 18 and PfG6PD inh 3.
Screening CCN1CCCCC(NC(C)=O)C1=O (configuration not stated) returned GC-A act 3 and NPR2 activator 4.
Cc1nnc(Sc2cc(NCCCO)c([N+](=O)[O-])c3nonc23)s1 was read as Neddylation inh -5, GC-A act 28, NPR2 activator 10 and PfG6PD inh 77*.
`COc1ccc(-c2cnc3c(NC=O)cc(-c4ccccc4)cn23)cc1OC` gave Neddylation inh 22, GC-A act 8 and NPR2 activator 4.
Screening O=C(Nc1ccc(N2CCCC2)cc1)C(Cl)c1ccccc1 (configuration not stated) returned A3G deaminase -3, Neddylation inh -3, A3A deaminase -3 and PfG6PD inh 88*.
Screening COc1ccc(-n2c(SCC(=O)Nc3cc(C)on3)nc3ccc(O)cc3c2=O)cc1OC returned A3G deaminase 0, Neddylation inh 5, A3A deaminase 3, GC-A act 58*, NPR2 activator -2 and PfG6PD inh 42.
Screening CC1Cc2c([nH]c3ccccc23)C(=O)N1 (configuration not stated) returned A3G deaminase 0, Neddylation inh 50*, A3A deaminase -2, GC-A act 4, NPR2 activator -1 and PfG6PD inh 6.
CCn1nc([N+](=O)[O-])c2c(-c3nc4ccccc4o3)c(N)n(CCCOC)c2c1=O was read as A3G deaminase -2, Neddylation inh -10, A3A deaminase 3, GC-A act 46*, NPR2 activator 5 and PfG6PD inh 2.
`CCOc1ccc(-n2c(SCC(=O)c3ccccc3Cl)nnc2-c2ccncc2)cc1` gave GC-A act -4 and NPR2 activator -6.
Screening CC(=O)c1c(C)n(-c2ccc(Cl)cc2)c2ccc(O)cc12 returned A3G deaminase -6, Neddylation inh 7, A3A deaminase 21, GC-A act 22, NPR2 activator 3 and PfG6PD inh -1.
Screening COc1ccc(NS(=O)(=O)c2cc(N)ccc2N2CCCCC2)cc1 returned A3G deaminase -7, Neddylation inh 3, A3A deaminase -1, GC-A act -7, NPR2 activator -5 and PfG6PD inh 11.
For CC(C)(C)OC(=O)N1CCC(N[C@@H](Cc2ccccc2)C(=O)NCCc2c[nH]c3ccccc23)(C(=O)NC2CCCCC2)CC1 the results were GC-A act -2 and NPR2 activator -1.
Screening Cc1cccc(N=c2oc3cc(O)ccc3cc2C(N)=O)c1 returned A3G deaminase -5, Neddylation inh 62*, A3A deaminase 1, GC-A act 16, NPR2 activator 11 and PfG6PD inh -22.
For CCOC(=O)c1cnc2c(c(C)nn2-c2ccc(C)cc2)c1Cl the results were A3G deaminase -8, Neddylation inh -132, A3A deaminase -3, GC-A act 60*, NPR2 activator -11 and PfG6PD inh 1.
Screening Cc1cc(C(=O)Cn2ncc(Cl)c(Cl)c2=O)c(C)n1CC(F)(F)F returned A3G deaminase 1, Neddylation inh -269, A3A deaminase 1, GC-A act 45*, NPR2 activator 56* and PfG6PD inh 0.
Screening Cn1c(=NC(=O)CCS(=O)(=O)c2ccccc2)sc2cc(F)ccc21 returned A3G deaminase -4, Neddylation inh -389, A3A deaminase -2, GC-A act 62*, NPR2 activator 35 and PfG6PD inh 8.
For Cn1c2ccccc2c2cc(/C=N/NC(=O)c3cc(O)ccc3O)ccc21 the results were A3G deaminase 48, Neddylation inh 52*, A3A deaminase 74, GC-A act -10, NPR2 activator -8 and PfG6PD inh 13.
`CCC(C)NC(=O)CC(C)C` (configuration not stated) gave A3G deaminase -5, Neddylation inh 4, A3A deaminase -4, GC-A act 5, NPR2 activator -3 and PfG6PD inh -1.
`CC(C)c1ccc(OCC(=O)NN2C(=O)c3ccccc3C2=O)c(Br)c1` gave A3G deaminase -12, Neddylation inh 9, A3A deaminase -2, GC-A act 4, NPR2 activator 5 and PfG6PD inh -8.
